Molecules are shown by their SMILES. A number with no mark means an inactive call. Inconclusive results are not listed. Calls of active or inactive are those of the source. Unless noted, calls come from the whole dose curve; as a rule, active = well fitted curve in the direction sought with a large enough effect in the repeat runs; inconclusive = weak or mixed curves; inactive = no such curve, though single readings can be large; an effect the other way counts as inactive or inconclusive.

Results on seven molecules are retold here after PubChem BioAssay (Tox21).

The nature of experiment [1]: A CellTox Green Cytotoxicity Assay to monitor cytotoxicity in HepG2 cells - 8 hour (AID 1224890). Note: nearly all actives have a fitted effect of over 45% in size. The method, boiled down: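 Real-time, homogeneous cytotoxicity readout: dead-cell DNA staining by CellTox Green in HepG2 monolayers, fluorescence measured at timed intervals up to 40 h of continuous compound exposure.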
Experiment [2] in a line: qHTS assay to identify small molecule antagonists of the estrogen receptor alpha (ER-alpha) signaling pathway using the BG1 cell line in the presence of 0.1 nM 17-beta-estradiol - cell viability counter screen (AID 1259241). Note: nearly all actives have a fitted effect of over 40% in size. Note: potency is the fitted concentration of half-maximal effect. The method, boiled down:
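Live-cell protease activity (CellTiter-Fluor fluorescence, 30 min) was read in the same wells after VM7Luc4E2 cells had been exposed to compounds with 0.1 nM 17beta-estradiol for 22 hr at 37C.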
In general terms: In qHTS, concentration-response curves come from the screen itself.

A short description of experiment [3]: qHTS assay to identify small molecule antagonists of the androgen receptor (AR) signaling pathway using the MDA cell line in the presence of 0.5 nM R1881 - cell viability counter screen (AID 1259242). Note: nearly all actives have a fitted effect of over 45% in size. The method, boiled down:
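Cytotoxicity toward MDA-kb2 cells is measured by CellTiter-Fluor live-cell protease fluorescence after 16 hr compound exposure at 37C in the presence of 0.5 nM R1881 stimulator.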

Experiment [4] has as its target Estrogen receptor (Homo sapiens) (UniProt P03372). The experiment is described as follows: qHTS assay to identify small molecule antagonists of the estrogen receptor alpha (ER-alpha) signaling pathway using the BG1 cell line in the presence of 0.1 nM 17-beta-estradiol (AID 1259244). Note: nearly all actives have a fitted effect of over 50% in size. Note: potency is the fitted concentration of half-maximal effect. The method, boiled down:
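After 5 days in hormone-depleted medium (charcoal-stripped serum, no phenol red), VM7Luc4E2 cells were seeded, incubated 24 h, then co-treated with compound and 0.1 nM (final) estradiol for 22 h before luminescence detection.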

A short description of experiment [5]: qHTS assay to identify small molecule phospholipidosis (PLD) inducers (AID 1259344; active = well fitted curve in the direction sought with a large enough effect; an effect the other way counts as inactive or inconclusive). Summed up: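 HepG2 cells on collagen I, attached 4 h at 37 C, were co-treated with compound and LipidTOX Red dye for 24 h at 37 C, then fixed with paraformaldehyde plus Hoechst 33342 and imaged by high-content microscopy for phospholipid accumulation.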
A short description of experiment [6]: qHTS assay to identify small molecule HDAC inhibitors (AID 1259364). Note: top concentration of the series differs between compounds; nearly all actives have a fitted effect of over 45% in size. Summed up: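 Homogeneous cell-based luminescent assay of endogenous class I/II HDAC activity; HCT-116 cells, 2 h compound exposure, 30 min HDAC-Glo development at RT.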
Experiment [7] can be described thus: qHTS assay to identify small molecule HDAC inhibitors - cell viability counter screen (AID 1259365). Note: series mostly up to about 92 µM; nearly all actives have a fitted effect of over 50% in size. Summed up: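 HCT-116 (wild type), 1,500 cells/well, overnight 37C/5% CO2; compound in DMSO 2hr; CellTiter-Glo 30min RT; luminescence read.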
A short description of experiment [8]: qHTS assay to identify small molecule agonists of the sonic hedgehog signaling (Shh) pathway - cell viability counter screen (AID 1259366). Note: nearly all actives have a fitted effect of over 50% in size. Note: potency is the fitted concentration of half-maximal effect. Summed up: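 CellTiter-Fluor fluorescence read-out, 1 hr at 37C, added after 23hr compound exposure. Cells: 3T3 Gli1-Luc, an NIH/3T3 clone with stably integrated Gli1-Luc reporter, plated 4hr before compound.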
Experiment [9] is described as follows: qHTS assay to identify small molecule antagonists of the sonic hedgehog signaling (Shh) pathway - cell viability counter screen (AID 1259367). Note: nearly all actives have a fitted effect of over 55% in size. Note: potency is the fitted concentration of half-maximal effect. The method, boiled down: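 NIH/3T3-derived Gli1-Luc reporter cells (2,000 per well) rested 4 hr at 37 C, then received DMSO compounds plus conditioned medium. After 23 hr of treatment, CellTiter-Fluor was added for 1 hr at 37C and fluorescence read.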

Experiment [10] can be described thus: qHTS assay to identify small molecule agonists of the sonic hedgehog signaling (Shh) pathway (AID 1259368; calls by dose curve; note: nearly all actives have a fitted effect of over 15% in size; note: potency is the fitted concentration of half-maximal effect). Summed up: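 Steps: seed 3T3 Gli1-Luc cells, incubate 4 hr at 37 C, pin-transfer compounds in DMSO alongside a positive control, incubate 24 hr, add luciferase detection reagent, wait 30 min at room temperature, read luminescence.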
Experiment [11] is described as follows: qHTS assay to identify small molecule antagonists of the sonic hedgehog signaling (Shh) pathway (AID 1259369; calls by dose curve; note: nearly all actives have a fitted effect of over 45% in size; note: potency is the fitted concentration of half-maximal effect). The method, boiled down:
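Inhibition of Shh signalling is measured as reduced Gli1-response-element firefly luciferase output in an NIH/3T3-derived stable reporter clone stimulated with conditioned medium for 24hr.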

For experiment [12], the target named is Estrogen receptor beta (Homo sapiens) (UniProt Q92731). The experiment is described as follows: qHTS assay to identify small molecule antagonists of the estrogen receptor beta (ER-beta) signaling pathway (AID 1259378; active = well fitted inhibition curve with a large enough effect in the signal ratio in the repeat runs, not every such curve was filed as active; the % refers to the signal ratio). Summed up: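 ER-beta-UAS-bla HEK293T (GripTite) cells in 2% charcoal-stripped FBS medium were preincubated 6 hr at 37C, dosed with compound, then stimulated with 1 nM E2 (final) for 16 hr; beta-lactamase reporter read by B/G FRET fluorescence after 2 hr substrate loading.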
Estrogen receptor beta (Homo sapiens), sequence (Q92731 whole entry, looked up): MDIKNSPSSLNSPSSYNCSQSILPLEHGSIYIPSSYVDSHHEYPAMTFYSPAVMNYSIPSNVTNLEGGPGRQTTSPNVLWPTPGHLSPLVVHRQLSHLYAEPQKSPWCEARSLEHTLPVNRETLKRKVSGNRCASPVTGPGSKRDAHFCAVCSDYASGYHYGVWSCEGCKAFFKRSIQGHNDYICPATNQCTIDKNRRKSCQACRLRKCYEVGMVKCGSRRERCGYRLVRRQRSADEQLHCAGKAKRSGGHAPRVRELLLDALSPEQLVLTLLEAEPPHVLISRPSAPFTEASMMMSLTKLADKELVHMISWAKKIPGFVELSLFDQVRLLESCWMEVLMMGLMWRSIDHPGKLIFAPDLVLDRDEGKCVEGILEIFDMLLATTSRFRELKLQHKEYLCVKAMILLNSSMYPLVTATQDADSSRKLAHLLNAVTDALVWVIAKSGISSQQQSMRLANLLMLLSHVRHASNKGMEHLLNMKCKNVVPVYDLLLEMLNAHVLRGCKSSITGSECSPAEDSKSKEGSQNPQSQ

Experiment [13] in a line: qHTS assay to identify small molecule agonists of the androgen receptor (AR) signaling pathway in the presence of an antagonist - cell viability counter screen (AID 1259379).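 Note: MDA-kb2 human breast cancer cells carrying an MMTV luciferase reporter; series mostly up to about 92 µM; nearly all actives have a fitted effect of over 25% in size.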 Summed up:
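Fluorescence from CellTiter-Fluor, added after 15 hr and read 1 hr later, gave cell viability. Cells were MDA-kb2 exposed to compounds (15 concentrations) in the presence of 3.0uM nilutamide at 37C, 0% CO2.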

Experiment [14] can be described thus: qHTS assay to identify small molecule agonists of the estrogen receptor beta (ER-beta) signaling pathway - cell viability counter screen (AID 1259380). Note: nearly all actives have a fitted effect of over 30% in size. The method, boiled down: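 Same-well viability counter screen. Cells: ER-beta-UAS-bla HEK293T, plated 6 hr before compound, in 2% charcoal-stripped FBS. Compound exposure 16 hr, 37C; viability by CellTiter-Glo luminescence after 30 min at room temperature.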

The nature of experiment [15]: qHTS assay to identify small molecule antagonists of the estrogen receptor beta (ER-beta) signaling pathway - cell viability counter screen (AID 1259382). Note: series mostly up to about 92 µM; nearly all actives have a fitted effect of over 55% in size. Summed up:
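Following a 6 hr plating period, HEK293T cells carrying a UAS-driven beta-lactamase reporter under ER-beta control received compounds and 1nM E2 (final). After 16 hr at 37C and 2 hr substrate loading, CellTiter-Glo luminescence indicated viability.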

Experiment [16] addresses Estrogen receptor (Homo sapiens) (UniProt P03372). Put plainly: qHTS assay to identify small molecule agonists of the estrogen receptor alpha (ER-alpha) signaling pathway in the presence of an antagonist (AID 1259383; calls by dose curve; note: top concentration of the series differs between compounds; nearly all actives have a fitted effect of over 15% in size). Summed up:
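Cells are hormone-deprived for 5 days (charcoal-stripped FBS, no phenol red), plated for 24hr, spiked with 10.0nM ICI-182,780, then dosed at 15 concentrations. After 22hr at 37C, ONE-Glo luminescence reports ERE-luciferase activity.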

A short description of experiment [17]: qHTS assay to identify small molecule agonists or antagonists of the thyroid stimulating hormone receptor (TSHR) signaling pathway - wild type cell line counter screen (AID 1259384; calls by dose curve; note: potency is the fitted concentration of half-maximal effect). The method, boiled down: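 Wild-type HEK293 cells were plated 18 h at 37 C/5% CO2, pin-dosed with compound plus Ro20-1724 medium, held 30 min at room temperature, then given cAMP-d2 and anti-cAMP-cryptate; fluorescence was read after 1 h. Fifteen concentrations, triplicate.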

Experiment [18] has as its target Estrogen receptor beta (Homo sapiens) (UniProt Q92731). Put plainly: qHTS assay to identify small molecule agonists of the estrogen receptor beta (ER-beta) signaling pathway (AID 1259377; active = well fitted activation curve with a large enough effect in the signal ratio in the repeat runs, not every such curve was filed as active; the % refers to the signal ratio). The method, boiled down:
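Beta-lactamase reporter readout: fluorescence of LiveBLAzer B/G FRET substrate after 2 h at room temperature, following 16 h compound treatment of ER-beta-UAS-bla HEK293T cells at 37C in 2% charcoal-stripped FBS medium.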

For experiment [19], the target named is Androgen receptor (Homo sapiens) (UniProt P10275). Put plainly: qHTS assay to identify small molecule agonists of the androgen receptor (AR) signaling pathway in the presence of an antagonist (AID 1259381; calls by dose curve; note: nearly all actives have a fitted effect of over 15% in size). Summed up:
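Cells are MDA-kb2 (human breast carcinoma, MMTV-luc, AR/GR responsive). Nilutamide is present at 3.0uM final throughout; compounds are added at 15 concentrations and incubated 16hr at 37C before ONE-Glo luminescence detection.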

Estrogen receptor (Homo sapiens), sequence (P03372 whole entry, looked up): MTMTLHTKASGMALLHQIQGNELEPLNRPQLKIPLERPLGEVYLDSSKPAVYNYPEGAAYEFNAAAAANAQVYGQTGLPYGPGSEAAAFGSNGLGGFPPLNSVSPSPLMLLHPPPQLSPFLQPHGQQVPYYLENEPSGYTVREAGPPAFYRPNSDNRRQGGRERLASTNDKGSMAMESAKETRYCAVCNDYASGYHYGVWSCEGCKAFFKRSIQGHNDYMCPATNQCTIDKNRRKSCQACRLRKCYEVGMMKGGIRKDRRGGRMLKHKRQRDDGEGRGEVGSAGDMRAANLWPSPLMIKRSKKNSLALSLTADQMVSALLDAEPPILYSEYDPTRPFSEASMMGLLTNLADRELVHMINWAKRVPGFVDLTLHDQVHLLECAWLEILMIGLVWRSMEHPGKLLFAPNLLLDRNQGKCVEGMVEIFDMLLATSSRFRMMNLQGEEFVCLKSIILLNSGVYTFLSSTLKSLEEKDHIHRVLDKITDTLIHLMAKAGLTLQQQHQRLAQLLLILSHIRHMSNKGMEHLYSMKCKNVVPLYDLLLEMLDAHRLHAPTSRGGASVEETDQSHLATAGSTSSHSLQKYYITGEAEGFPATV
Androgen receptor (Homo sapiens), sequence (P10275 whole entry, looked up): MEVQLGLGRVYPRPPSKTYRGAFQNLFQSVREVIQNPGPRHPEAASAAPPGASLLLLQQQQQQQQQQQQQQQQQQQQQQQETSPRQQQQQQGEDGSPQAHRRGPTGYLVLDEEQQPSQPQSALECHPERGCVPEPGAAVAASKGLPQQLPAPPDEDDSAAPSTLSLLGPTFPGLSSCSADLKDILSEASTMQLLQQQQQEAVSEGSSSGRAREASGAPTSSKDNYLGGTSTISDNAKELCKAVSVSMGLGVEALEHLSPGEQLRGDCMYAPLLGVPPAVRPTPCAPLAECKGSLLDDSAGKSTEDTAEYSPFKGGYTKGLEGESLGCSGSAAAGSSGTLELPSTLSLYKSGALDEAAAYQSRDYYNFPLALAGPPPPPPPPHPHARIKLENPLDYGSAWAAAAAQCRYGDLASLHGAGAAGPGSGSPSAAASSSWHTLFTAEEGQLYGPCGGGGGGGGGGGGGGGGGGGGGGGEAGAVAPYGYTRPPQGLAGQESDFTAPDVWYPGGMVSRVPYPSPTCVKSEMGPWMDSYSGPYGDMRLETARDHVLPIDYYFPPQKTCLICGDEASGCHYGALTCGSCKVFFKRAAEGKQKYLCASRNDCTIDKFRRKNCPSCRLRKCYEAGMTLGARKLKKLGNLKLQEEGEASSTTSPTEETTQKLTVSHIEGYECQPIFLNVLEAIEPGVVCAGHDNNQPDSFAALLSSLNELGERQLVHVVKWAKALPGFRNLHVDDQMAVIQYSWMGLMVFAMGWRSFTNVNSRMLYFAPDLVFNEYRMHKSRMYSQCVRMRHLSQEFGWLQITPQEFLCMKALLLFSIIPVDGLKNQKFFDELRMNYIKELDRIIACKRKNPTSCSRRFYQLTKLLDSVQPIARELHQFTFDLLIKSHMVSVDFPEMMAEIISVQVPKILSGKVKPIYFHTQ

As to `O=c1[nH]c2cc(C(F)(F)F)c(N3CCOCC3)cc2n(CP(=O)(O)O)c1=O`, the Potency entry in [1], in [2], in experiment [3], in [4], in [5] and in experiment [6] was “inactive” each time. Moreover, the Potency result in experiment [7], in experiment [8], in experiment [9], in experiment [10], in [11] and in [12] was “inactive” throughout. Besides, the Potency entry in experiment [13], in [14], in experiment [15] and in [16] was “inactive” throughout.
`CC[C@H]1OC(=O)[C@H](C)[C@@H](O[C@H]2C[C@@](C)(OC)[C@@H](O)[C@H](C)O2)[C@H](C)[C@@H](O[C@@H]2O[C@H](C)C[C@H](N(C)C)[C@H]2O)[C@](C)(O)C[C@@H](C)/C(=N\OCOCCOC)[C@H](C)[C@@H](O)[C@]1(C)O`: the Potency entry in experiment [1], in [3], in experiment [4], in experiment [5], in [6] and in experiment [7] was “inactive” each time. In addition, the Potency result in [10], in [13], in experiment [14], in experiment [15], in experiment [16] and in experiment [17] was “inactive” each time. Besides, the Potency was 10.2 µM (active) in [2], 5.09 µM (active) in [8], 8.07 µM (active) in experiment [9] and 12.8 µM (active) in [11].
Turning to `O=CNNC=O`, the Potency entry in experiment [1], in [2], in experiment [3], in experiment [4], in [6] and in [7] was “inactive” each time. For the same molecule, the Potency entry in experiment [8], in experiment [9], in experiment [10], in [11], in [18] and in experiment [12] was “inactive” throughout. The Potency entry in [13], in experiment [14], in experiment [15] and in [16] was “inactive” throughout.
For `CCOC(=O)c1c(N)sc2c1CCN(Cc1ccccc1)C2`, the Potency result in experiment [1], in [2], in experiment [3], in [5], in [6] and in experiment [7] was “inactive” in each case. In addition, the Potency result in experiment [8], in experiment [10], in experiment [18], in experiment [12], in [13] and in [15] was “inactive” each time. The Potency entry in [16] and in experiment [17] was “inactive” each time. In addition, the Potency in [4] is 29.8 µM (active); in experiment [11], 10.6 µM (active).
On to `CCCCC[C@H](O)/C=C/[C@H]1[C@H](O)CC(=O)[C@@H]1C/C=C\CCCC(=O)O`, for which the Potency result in [1], in experiment [2], in experiment [3], in [4], in experiment [5] and in experiment [6] was “inactive” throughout. Moreover, the Potency result in experiment [7], in experiment [9], in [13], in [14], in [19] and in experiment [15] was “inactive” in each case. For the same molecule, the Potency result in experiment [16] was “inactive”. Besides, the Potency was 10.6 µM (active) in experiment [10], 0.006 µM (active) in [11] and 0.0174 µM (active) in experiment [17].
Turning to `CC1CCc2nccnc21` (stereo not drawn), the Potency result in experiment [1], in experiment [2], in experiment [3], in experiment [4], in [6] and in experiment [7] was “inactive” in each case. The Potency result in experiment [8], in experiment [9], in experiment [10], in experiment [11], in experiment [18] and in experiment [12] was “inactive” each time. For the same molecule, the Potency entry in experiment [13], in [14], in [15] and in experiment [16] was “inactive” in each case.
In the case of `O=C(O)CNC(=O)c1ccccc1I`, the Potency result in experiment [1], in [2], in experiment [3], in experiment [4], in experiment [5] and in [7] was “inactive” in each case. The Potency result in experiment [8], in [9], in experiment [10], in experiment [11], in experiment [18] and in [12] was “inactive” in each case. The Potency result in experiment [13], in experiment [14], in experiment [15], in experiment [16] and in experiment [17] was “inactive” throughout.
